# Assay results reported in the supplement of paper PMC12632987.
# The full ranking holds about 2,300 sequences; the median of “median log2 fold change of GCK-ALFA target abundance (FLAG IP / Myc IP barcode read proportion)” is about 0.095, and the lowest 2% start at about -0.47. The list comes from a sample in which the lowest values are over-represented; it also holds similar and randomly drawn sequences.
# B1: LC3A_45_1977 (protein)
# chain: MAEATLDVLVPRELAEAALEALKRGAERLLEERGPGVEVDLEALEESYRATRDEEEVLLTVRIRAPTRQEALDLADELVEELERELGRPVAAAISVEELP
# B2: LC3A_59_2019 (protein)
# chain: MEEIEEYREKLREAIDNIDEFVEIVREGLEKFKDDKEKVEALLEEVMEVIVEELGADPEEAEKVLKRMKEIFKTEKDKEKAIELVVDEIRDLLLLTPIEE
# B3: LC3A_3_1859 (protein)
# chain: MEEIKKEIIELLKSLGRSEEVIEAAERLANLLIERGYKEALETLLEELKKLKDVSDEILLAMFEDLIEALETEDLSEEELIERIEEEARIALNDQEIEEL
# B4: LC3A_17_549 (protein)
# chain: MEEIKKELEKLLKELEALVKELEKYDPEAAKKLKKKLKEAKKLLEEGKLKEAAETLAEAARELANKLDELEPKHGNEASVLAMEASGLELEAIGLLLKLE
# B5: LC3A_3_1857 (protein)
# chain: MEEIKKEILELLKKLGRSEETIKAAEELADALIKRGYKKALEKLLEELKKLKNASDELLLDMFKELLAALENEKLNEEELIKKIEEEAKIVKNEQEIIEL
# B6: LC3A_147_450 (protein)
# chain: VLYEITVDILFKNDPELAEEVEEEIKEIAEKYGGEVEVEREVEQETPTTTLYFVRVTIKFEDEEKALEAEQEISELLDETAKKHPEKFVGAMISIEKIEE
# B7: LC3A_28_755 (protein)
# chain: ADIEGTIKEAIERAKKAKEEGKEEVIEITVPAGATQADIDKVIEGMEEIAEINKDMKRTTILVNVEAGVAQENLDKLIDAGEEIEEKYPNVTVIFALDEE
# B8: LC3A_28_1202 (protein)
# chain: SATKAAADAALAEAKALLAAGEEGVVELVVEGKITEEETQYVIDKLEEIAELAAKSGKISIVLDISGEVPEEHQQKLIDKADELEKKYPNVNIIVALEER
# B9: LC3A_3_1805 (protein)
# chain: ADERIEALLEELRAAGASEETIAAAREVLTLLRERGYLEALETLIEGLRELLDAPDELRLDLLEDVLEYLETNDASEEEVTEFIKEEIRLARSESEIEEL
# B10: LC3A_28_1235 (protein)
# chain: NAVEKQIEAAKAEVEAAVAAGEEALVELTVTKETTEEDVEKIIKAMEEIAALAATLPALTIIIDVERGVKQEHIDKLADAADAIEAKYPNVTVIIALEEE
# B11: LC3A_17_590 (protein)
# chain: SEEIREELEELLKELKELIKEAKKLGIPEAKEVEKLLKEAEKALKEGKLREAAELLREAADLLADALEEIEEELGSKASVLEMEANGLALRAEGILLKLE
# B12: LC3A_17_592 (protein)
# chain: SEEIKKEIEELLKELKKLIKKMKELGIPEAKEIEKLLKEAEKALKEGDLKKAAELLAKAADLAADALEEKEEELGSEASVLEMEANGLELRAIGILLKLD
# B13: LC3A_28_956 (protein)
# chain: SALEEALKKAIEEAKKAAEKGEPAVITIKVPGDADEEDIEKVIEALREIAEILKDVKGAAIIVDVDGKVKQEHIDKIAEEAERIEKEYPNVTVIIALDEE
# B14: LC3A_3_1793 (protein)
# chain: AQARIDALLAELRAAGKSDETLAAVRAAATALADRGYEEALATFIEELRELIDAPDEILLDLAEEVLRLIEEEDLDEEELTERIKELAELARNEAEIIEL
# B15: LC3A_free_8_2441 (protein)
# chain: SNQELVDAALKLLDELEEEIEKKAKELGLDETDIGLLLLEVGSAISEVISLSDASPEEILKATKEDLEEIIKLAEEINKELAKIVKEKAEKILKELEKLL
# B16: LC3A_28_693 (protein)
# chain: SAIDKQIAAARAEADAAIAAGEEATLTITVTADTTQADVDRIMAAIEEIAARMAASAKLNIIIDVEAGVPQEHLDRLADFGDALAARYPNVNIIIALDED
# B17: LC3A_free_39_2214 (protein)
# chain: SEEELEELIKEVAKESGLDYEYIKKKIEEIKEIAGLSLEQMKELVKAILEAVKAGADAEEILKRILALAKELKAAGKSPEEIAEALIEEAEDFRNLIPLD
# B18: LC3A_free_39_2217 (protein)
# chain: SMEEIEKLIKEIAEEGGIDYEYVKKKIEEIKEVAGLSDEQILELVKAILEAVKAGADAKEILERILKLAKELKEEGKSPEEIAKELLEEIEDFRNLIPLD
# B19: LC3A_free_39_2288 (protein)
# chain: SMEELEKAVKRLAELLDKIEGVTEEEKQTILEAAKKSLETAKAILEALETIEKDGGDVAEAAKRIAAKIKELEAAGKSLEEMTEEIIALTKDLVNLIPID
# B20: LC3A_3_1447 (protein)
# chain: AEELREEALELLRERGASPETIAAAEELFDALIEKGYLEAMELVLEFLKEVKDASDEFLLETFKDLLELVLTSDDSPEEMKKKIEEELSAFRSELEIEEL
# B21: LC3A_3_1875 (protein)
# chain: MDEKIEETIELLKEAGASEETIEKFEEVAELLKERGYEEALETLIEEVKKLAGTSDEILLDFLEEVLEVLKTKDLSEEELIEEIKRIARLALNEAEIIEL
# B22: LC3A_3_1891 (protein)
# chain: LEERIERTEELLREKGASEETIELFRKVMELLKARGYEEALKTLIEEVEELADLPDEILLDFLEEVLEVLETEDLSEEELIKKIKELARLARNEGEIIEL
# B23: LC3A_3_1892 (protein)
# chain: LEERVEETVERLKEAGASEETIELFLEAAELLLERGYYEALETLIDEVEELIDLPDEILLDFLEEVLEVLETEDLSEEELIERIKELARLAKNEGEIEEL
# B24: LC3A_28_685 (protein)
# chain: SKTEEDLKKALEEAEEALKKGEPTVVRINVYGDVTEEELEKVLKALEEIAKILNKIPGSAIIVDIDADVDEEFEDKIIDKAEELEKKYPNVTIIIALEER
# B25: LC3A_28_1013 (protein)
# chain: MSIVEETKKKIEEALKEAEKGEDAYLEVEITSEATQEEVEEVLELIEKAAKEVSKLPNVKLYVVIYDDSNQENHQLIVDAADRIEEKYPNVHVIVAYDDE
# B26: LC3A_45_1937 (protein)
# chain: MYLATIDLIVPRELAEEALALAEEIARELEEENDGKVEVDLETLRESYEATRDEEDVLLVVKIYAETEELALDVADRLVDRLRAALGPRVAAIISVEEVP
# B27: LC3A_free_46_2420 (protein)
# chain: MTLDIDIDVLAKTEETAKAVAKELTKTLEDTAKELGVKVEIKVEIEKLEDGTYYVHIDATFTGVTEEQAQQIEDKVIDKVEELEKKYPEILGSIISSELE
# B28: LC3A_free_26_2152 (protein)
# chain: DIFIDLVELDKAIELLEKALKLLEEDKNASEELKKLVKEALKKAEEMTLESLEEAKKLVEEALKLLEKDKSLSEEKKKELKKLLEEALKLLEKNIEIAKS
# B29: LC3A_28_1030 (protein)
# chain: AALKAAAAAALAEARAQFEAGEEAVVTLDVGDVPTAEAKAVVTAFLAELRALSAEYGGRKVSVVINYDGDQATLDAIIDAAEAAEAEDPNLTVIIAYADN
# Target: MAP1LC3A, Q9H492
# Experiment: median log2 fold change of GCK-ALFA target abundance (FLAG IP / Myc IP barcode read proportion) (log2 ratio); each designed protein is fused to an ALFA-tag nanobody in HEK293 cells to bring the named protein to FLAG-tagged glucokinase (GCK); Myc marks an untargeted standard; higher = target protein stabilised (more abundant)
# Settings: target protein: 3xFLAG-MCP-GCK-ALFA reporter; HEK293 landing pad (RPLP)
# Procedure: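 LABEL-seq trans screen in HEK293 landing-pad cells. Each de novo designed 100-aa effector handle, binding the indicated effector (E3 ligase, DUB or autophagy protein), is fused to a constant NbALFA target handle and induced with 2 ug/mL doxycycline. A FLAG-MCP-GCK-ALFA target and a Myc-MCP standard reporter were transfected, and after 48 h circRNA barcodes were recovered by anti-FLAG and anti-Myc IP and sequenced. The value is the median across barcodes (at least 3 per design) of log2(FLAG/Myc read-proportion ratio), with the two transfection replicates pooled. Negative values mean degradation and positive values mean stabilisation of the target.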
row,Binder,median log2 fold change
1,B1,0.107
2,B2,-0.514
3,B3,0.169
4,B4,0.207
5,B5,0.117
6,B6,-0.716
7,B7,-0.196
8,B8,-0.206
9,B9,-0.0069
10,B10,0.0727
11,B11,0.0276
12,B12,-0.636
13,B13,-0.0851
14,B14,0.139
15,B15,0.0457
16,B16,0.211
17,B17,-0.832
18,B18,-0.012
19,B19,0.326
20,B20,0.173
21,B21,0.289
22,B22,-0.0314
23,B23,-0.691
24,B24,-0.264
25,B25,-0.261
26,B26,-0.359
27,B27,-0.177
28,B28,0.192
29,B29,-0.268
